Assay results as given in PubChem BioAssay (Tox21).
Results filed as inconclusive are left out. Active and inactive are the calls of the source. Unless noted, calls follow the shape of the full dose curve.

Tests used:
[1] = Nuclear factor erythroid 2-related factor 2/antioxidant responsive element (Nrf2/ARE) small molecule agonists: luciferase reporter gene qHTS assay in human keratinocytes (AID 1919969); also: nearly all actives have a fitted effect of over 35% in size
[2] = target: Gonadotropin-releasing hormone receptor (Homo sapiens) (UniProt P30968); assay: Human gonadotropin-releasing hormone receptor (GnRHR) small molecule agonists, calcium flux assay in GnRHR-HEK293 cells (AID 1920063); also: nearly all actives have a fitted effect of over 35% in size
Gonadotropin-releasing hormone receptor (Homo sapiens), sequence (P30968 whole entry, looked up): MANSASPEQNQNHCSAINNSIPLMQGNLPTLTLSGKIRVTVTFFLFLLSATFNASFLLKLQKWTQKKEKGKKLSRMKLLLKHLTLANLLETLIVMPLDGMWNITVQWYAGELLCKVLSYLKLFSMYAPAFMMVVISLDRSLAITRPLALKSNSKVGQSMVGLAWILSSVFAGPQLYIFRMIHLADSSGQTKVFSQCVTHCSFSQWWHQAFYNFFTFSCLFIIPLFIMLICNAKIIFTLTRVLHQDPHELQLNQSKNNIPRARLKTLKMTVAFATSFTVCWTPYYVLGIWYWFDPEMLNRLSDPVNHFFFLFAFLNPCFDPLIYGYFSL
Procedure, shortened: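 Stable human GnRHR HEK293 line. 18 h plating, then calcium dye for 1 h at 37 C. Agonist-mode compound addition from DMSO stocks; fluorescence monitored 3 min.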

[3] = target: KiSS-1 receptor (Homo sapiens) (UniProt Q969F8); assay: Human kisspeptin (KISS1R) small molecule agonists, calcium flux assay in KISS1R-HEK293 cells (AID 1920064; active = well fitted activation curve with a large enough effect in the repeat runs)
KiSS-1 receptor (Homo sapiens), sequence (Q969F8 whole entry, looked up): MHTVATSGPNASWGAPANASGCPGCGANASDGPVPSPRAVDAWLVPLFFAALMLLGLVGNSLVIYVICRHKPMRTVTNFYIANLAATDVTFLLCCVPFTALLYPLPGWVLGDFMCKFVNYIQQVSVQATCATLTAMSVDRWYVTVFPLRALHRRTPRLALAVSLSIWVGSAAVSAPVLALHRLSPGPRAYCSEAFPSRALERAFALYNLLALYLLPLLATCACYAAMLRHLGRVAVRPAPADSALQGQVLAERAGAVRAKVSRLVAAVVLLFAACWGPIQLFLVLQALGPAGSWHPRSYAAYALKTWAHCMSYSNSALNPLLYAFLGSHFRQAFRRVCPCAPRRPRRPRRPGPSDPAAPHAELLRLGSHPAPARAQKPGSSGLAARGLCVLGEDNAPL
Procedure, shortened: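 After overnight (18 h) culture at 37 C/5% CO2, human KISS1R-HEK293 cells received calcium dye for 1 h, then test compound; emission at 540 nm (excitation 480 nm) was tracked for 3 min.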

[4] = G protein-coupled receptor (GPCR) small molecule agonists, calcium flux assay: HEK293 wild type cell line counter screen (AID 1920065)
Procedure, shortened: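 Following 18 h incubation at 37 C/5% CO2, plates got calcium dye for 1 h; compounds, ATP or DMSO were then pinned in and fluorescence followed kinetically (480/540 nm).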

[5] = p53 small molecule agonists, cell-based qHTS assay with human liver microsomes (AID 1963577)
Procedure, shortened: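 Compounds act here after metabolic activation: human liver microsomes and NADPH, both at 0.5 mg/mL final, were co-added to p53RE-bla cells. Incubation ran 16 h at 37 C, followed by LiveBLAzer detection.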

[6] = p53 small molecule agonists, cell-based qHTS assay with rat liver microsomes (AID 1963578)
Procedure, shortened: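 Read-out is beta-lactamase reporter fluorescence (LiveBLAzer, 2 h, room temperature, dark) in p53RE-bla cells treated 16 h at 37 C with compound, rat liver microsomes and NADPH, both 0.5 mg/mL final.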

[7] = p53 small molecule agonists, cell-based qHTS assay with human liver microsomes: qHTS cell viability counter screen (AID 1963579); also: nearly all actives have a fitted effect of over 45% in size
Procedure, shortened: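 Cells carrying the p53 response-element beta-lactamase reporter are treated for 16 h at 37 C with test compounds in the presence of human liver microsomes and NADPH (both 0.5 mg/mL final); ATP-based CellTiter-Glo luminescence then reports viability.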

[8] = p53 small molecule agonists, cell-based qHTS assay with rat liver microsomes: qHTS cell viability counter screen (AID 1963580); also: nearly all actives have a fitted effect of over 45% in size
Procedure, shortened: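 Rat liver microsome (0.5 mg/mL final) and NADPH (0.5 mg/mL final) co-incubation with compounds for 16 h at 37 C on HCT-116 p53RE-bla cells; cytotoxicity taken from intracellular ATP luminescence.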

[9] = p53 small molecule agonists, cell-based qHTS assay: qHTS cell viability counter screen (AID 1963581); also: nearly all actives have a fitted effect of over 45% in size
Procedure, shortened: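 qHTS counter screen: 16 h compound exposure at 37 C of p53RE-bla HCT-116 cells (4,000 per well, seeded 5 h prior), cell viability by ATP luminescence.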

[10] = p53 small molecule agonists, cell-based qHTS assay (AID 1963582; active = well fitted activation curve with a large enough effect in the signal ratio in the repeat runs, not every such curve was filed as active; the % refers to the signal ratio)
Procedure, shortened: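 Measured: fluorescence from cleaved LiveBLAzer substrate. System: p53RE-bla cells, 16 h compound treatment at 37 C, 2 h substrate step at room temperature.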

[11] = target: 5-hydroxytryptamine receptor 2A (Homo sapiens) (UniProt P28223); assay: 5-hydroxytryptamine receptor 2A (HTR2A) small molecule antagonists, cell-based qHTS assay (AID 1963586); also: nearly all actives have a fitted effect of over 45% in size
5-hydroxytryptamine receptor 2A (Homo sapiens), sequence (P28223 whole entry, looked up): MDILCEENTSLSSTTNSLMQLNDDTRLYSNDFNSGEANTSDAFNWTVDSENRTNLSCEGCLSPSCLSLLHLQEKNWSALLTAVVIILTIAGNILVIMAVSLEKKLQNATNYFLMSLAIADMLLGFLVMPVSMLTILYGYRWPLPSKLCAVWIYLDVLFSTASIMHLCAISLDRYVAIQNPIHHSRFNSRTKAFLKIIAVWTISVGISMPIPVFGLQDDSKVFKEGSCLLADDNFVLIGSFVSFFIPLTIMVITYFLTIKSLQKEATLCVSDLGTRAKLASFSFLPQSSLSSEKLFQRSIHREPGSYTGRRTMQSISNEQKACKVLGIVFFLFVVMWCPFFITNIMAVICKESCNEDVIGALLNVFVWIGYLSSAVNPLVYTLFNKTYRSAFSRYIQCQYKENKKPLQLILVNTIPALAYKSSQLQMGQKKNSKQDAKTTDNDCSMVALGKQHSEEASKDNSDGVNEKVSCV
Procedure, shortened: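 CHO cells stably expressing human HTR2A were plated for 18 h at 37 C, then loaded with calcium dye for 1 h. Compounds were preincubated 5 min at room temperature before DOI (4 nM solution) was added. Kinetic fluorescence was read for 3 min.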

[12] = target: 5-hydroxytryptamine receptor 2A (Homo sapiens) (UniProt P28223); assay: 5-hydroxytryptamine receptor 2A (HTR2A) small molecule agonists, cell-based qHTS assay (AID 1963587); also: nearly all actives have a fitted effect of over 30% in size
Procedure, shortened: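 Kinetic calcium-flux fluorescence (2 min, 1 sec intervals) after compound addition in agonist mode. HTR2A-CHO cells were cultured 18 h, then dye-loaded 1 h at 37 C.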

[13] = target: Muscarinic acetylcholine receptor M1 (Homo sapiens) (UniProt P11229); assay: Cholinergic receptor muscarinic 1 (CHRM1) small molecule antagonists, cell-based qHTS assay (AID 1963588); also: nearly all actives have a fitted effect of over 40% in size
Muscarinic acetylcholine receptor M1 (Homo sapiens), sequence (P11229 whole entry, looked up): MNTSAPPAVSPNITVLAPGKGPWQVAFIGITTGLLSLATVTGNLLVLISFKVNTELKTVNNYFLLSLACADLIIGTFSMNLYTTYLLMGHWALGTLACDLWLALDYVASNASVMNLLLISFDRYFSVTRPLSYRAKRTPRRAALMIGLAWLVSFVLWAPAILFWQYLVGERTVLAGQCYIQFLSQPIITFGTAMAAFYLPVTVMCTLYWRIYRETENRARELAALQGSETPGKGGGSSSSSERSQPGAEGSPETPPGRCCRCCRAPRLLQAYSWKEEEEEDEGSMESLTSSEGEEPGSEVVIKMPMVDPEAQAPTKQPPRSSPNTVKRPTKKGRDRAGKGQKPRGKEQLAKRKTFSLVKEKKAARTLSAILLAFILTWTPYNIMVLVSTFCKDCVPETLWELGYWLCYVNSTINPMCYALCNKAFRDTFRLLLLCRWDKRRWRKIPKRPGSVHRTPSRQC
Procedure, shortened: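 Compounds were tested at 15 concentrations in three independent runs. Dye-loaded CHRM1-CHO cells were exposed 5 min at room temperature before stimulation by acetylcholine added at 50nM. Intracellular calcium was read kinetically on FDSS for 3 min.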

[14] = target: Muscarinic acetylcholine receptor M1 (Homo sapiens) (UniProt P11229); assay: Cholinergic receptor muscarinic 1 (CHRM1) small molecule agonists, cell-based qHTS assay (AID 1963589); also: nearly all actives have a fitted effect of over 35% in size
Procedure, shortened: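 Kinetic fluorescence (1 s intervals) of calcium-sensitive dye in human M1 CHO cells after compound addition; cells pre-incubated 18 h at 37 C/5% CO2 and dye-loaded 1 h.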

[15] = cAMP Responsive Elements (CRE) small molecule agonists, cell-based qHTS assay (AID 1963590)
Procedure, shortened: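 Test agents in DMSO were incubated 3 h at 37 C/5% CO2 with CRE-bla HEK 293T cells seeded 18 h earlier; LiveBLAzer B/G FRET substrate was added and read after 2 h at room temperature.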

[16] = cAMP Responsive Elements (CRE) small molecule antagonists, cell-based qHTS assay (AID 1963591; active = well fitted inhibition curve with a large enough effect in the signal ratio in the repeat runs, not every such curve was filed as active; the % refers to the signal ratio)
Procedure, shortened: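 Reporter line CRE-bla HEK 293T in dialyzed-FBS DMEM; cells preincubated 18 h, treated 3 h with compound plus NKH477 (0.25 uM final); LiveBLAzer FRET, 2 h RT.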

[17] = target: Beta-2 adrenergic receptor (Homo sapiens) (UniProt P07550); assay: Adrenergic beta2 receptor (ADRB2) small molecule antagonists, cell-based qHTS assay (AID 1963592); also: series mostly up to about 92 µM; nearly all actives have a fitted effect of over 50% in size
Beta-2 adrenergic receptor (Homo sapiens), sequence (P07550 whole entry, looked up): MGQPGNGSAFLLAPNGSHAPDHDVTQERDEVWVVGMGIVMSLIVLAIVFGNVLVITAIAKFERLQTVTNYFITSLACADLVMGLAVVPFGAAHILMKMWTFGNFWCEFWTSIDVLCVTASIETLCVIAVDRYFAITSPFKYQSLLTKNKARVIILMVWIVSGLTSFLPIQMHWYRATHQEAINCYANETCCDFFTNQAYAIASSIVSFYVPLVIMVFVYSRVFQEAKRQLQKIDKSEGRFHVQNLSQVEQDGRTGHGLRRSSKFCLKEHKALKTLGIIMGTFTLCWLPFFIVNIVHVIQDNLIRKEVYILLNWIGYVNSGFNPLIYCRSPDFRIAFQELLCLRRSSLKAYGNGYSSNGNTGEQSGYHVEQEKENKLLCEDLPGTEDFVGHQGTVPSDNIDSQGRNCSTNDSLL
Procedure, shortened: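 Assay format: CHO-ADRB2 cells, 18-20hr seeding at 37C/5% CO2, then compound plus 1nM isoproterenol agonist mix for 0.5hr RT. Homogeneous time-resolved fluorescence cAMP detection after 1hr, expressed as 665/615 nm ratio.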

[18] = target: D(2) dopamine receptor (Homo sapiens) (UniProt P14416); assay: Dopamine D2 receptor (DRD2) small molecule agonists, cell-based qHTS assay (AID 1963594); also: nearly all actives have a fitted effect of over 35% in size
D(2) dopamine receptor (Homo sapiens), sequence (P14416 whole entry, looked up): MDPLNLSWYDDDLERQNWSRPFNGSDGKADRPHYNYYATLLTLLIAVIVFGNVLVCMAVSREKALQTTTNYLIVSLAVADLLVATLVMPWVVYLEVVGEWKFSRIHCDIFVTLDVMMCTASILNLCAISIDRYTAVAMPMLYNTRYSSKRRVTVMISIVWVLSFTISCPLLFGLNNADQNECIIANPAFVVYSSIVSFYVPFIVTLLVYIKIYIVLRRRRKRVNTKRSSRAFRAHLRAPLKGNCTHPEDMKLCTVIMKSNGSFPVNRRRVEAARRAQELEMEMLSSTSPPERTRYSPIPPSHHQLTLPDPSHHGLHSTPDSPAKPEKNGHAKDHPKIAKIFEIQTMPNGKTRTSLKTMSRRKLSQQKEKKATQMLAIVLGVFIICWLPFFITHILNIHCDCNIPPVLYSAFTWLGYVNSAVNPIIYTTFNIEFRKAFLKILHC
Procedure, shortened: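 cAMP accumulation in DRD2-HEK293 cells measured by HTRF after 1 h detection; compounds added 10 min before NKH477 (200nM […]) forskolin-analogue stimulation, 30 min at room temperature, with Ro20-1724 present at 0.1 mM final.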

[19] = target: D(2) dopamine receptor (Homo sapiens) (UniProt P14416); assay: Dopamine D2 receptor (DRD2) small molecule antagonists, cell-based qHTS assay (AID 1963595; active = well fitted inhibition curve with a large enough effect in the signal ratio in the repeat runs, with a control signal flat; the % refers to the signal ratio)
Procedure, shortened: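 DRD2-HEK293; 0.1 mM Ro20-1724; cpd 10 min RT; NKH477 200 nM + quinpirole 12 nM, 30 min RT; HTRF cAMP (cAMP-d2/anti-cAMP cryptate), 665/620 nm ratio after 1 h.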

[20] = target: Beta-2 adrenergic receptor (Homo sapiens) (UniProt P07550); assay: Adrenergic beta2 receptor (ADRB2) small molecule agonists, cell-based qHTS assay (AID 1963593);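 also: CHO cells stably overexpressing human ADRB2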
Procedure, shortened: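 CHO cells stably over-expressing ADRB2 were plated overnight at 37C, then dosed with compounds plus a stimulation mix containing 100uM IBMX and 25uM Ro-20-1724 for 0.5hr at room temperature. cAMP was measured by HTRF competition, 1hr.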
% is scaled to controls: 0 for no effect and ±100 for the full control effect.

COCCCOc1cc(C[C@@H](C[C@H](N)[C@@H](O)C[C@H](C(=O)NCC(C)(C)C(N)=O)C(C)C)C(C)C)ccc1OC
inactive: Potency [1] | Potency [2] | Potency [3] | Potency [4] | Potency [5] | Potency [6] | Potency [7] | Potency [8] | Potency [9] | Potency [10] | Potency [11] | Potency [12] | Potency [13] | Potency [14] | Potency [15] | Potency [16] | Potency [17] | Potency [18] | Potency [19]

CC1=CC[C@@H](C(C)(C)O)CC1
inactive: Potency [1] | Potency [2] | Potency [3] | Potency [4] | Potency [5] | Potency [6] | Potency [7] | Potency [8] | Potency [9] | Potency [10] | Potency [12] | Potency [13] | Potency [14] | Potency [15] | Potency [16] | Potency [17] | Potency [20] | Potency [18] | Potency [19]

OCCN1CCNCC1
inactive: Potency [1] | Potency [2] | Potency [3] | Potency [4] | Potency [5] | Potency [6] | Potency [7] | Potency [8] | Potency [9] | Potency [10] | Potency [11] | Potency [12] | Potency [13] | Potency [14] | Potency [15] | Potency [16] | Potency [17] | Potency [20] | Potency [19]

COc1cccc(Br)c1
inactive: Potency [1] | Potency [2] | Potency [3] | Potency [4] | Potency [5] | Potency [6] | Potency [7] | Potency [8] | Potency [9] | Potency [10] | Potency [11] | Potency [12] | Potency [14] | Potency [17] | Potency [18]

O=C[O][Al]([O]C=O)[O]C=O
inactive: Potency [1] | Potency [2] | Potency [3] | Potency [4] | Potency [5] | Potency [6] | Potency [7] | Potency [8] | Potency [9] | Potency [10] | Potency [11] | Potency [12] | Potency [13] | Potency [14] | Potency [15] | Potency [16] | Potency [17] | Potency [20] | Potency [18] | Potency [19]

C=CCOCC(CC)(CO)COCC=C
inactive: Potency [1] | Potency [2] | Potency [3] | Potency [4] | Potency [5] | Potency [6] | Potency [7] | Potency [8] | Potency [9] | Potency [10] | Potency [11] | Potency [12] | Potency [13] | Potency [14] | Potency [16] | Potency [18] | Potency [19]

COCCCC/C(=N\OCCN)c1ccc(C(F)(F)F)cc1
inactive: Potency [1] | Potency [2] | Potency [3] | Potency [4] | Potency [5] | Potency [6] | Potency [7] | Potency [8] | Potency [9] | Potency [11] | Potency [12] | Potency [13] | Potency [14] | Potency [15] | Potency [16] | Potency [17] | Potency [20] | Potency [19]

O=[N+]([O-])c1ccc(F)cc1F
inactive: Potency [1] | Potency [2] | Potency [3] | Potency [4] | Potency [5] | Potency [6] | Potency [7] | Potency [8] | Potency [9] | Potency [10] | Potency [11] | Potency [12] | Potency [13] | Potency [14] | Potency [16] | Potency [17] | Potency [20] | Potency [18] | Potency [19]

C[C@@H]1NC(=O)[C@@H](N)CNC(=O)[C@H](C2CCNC(N)=N2)NC(=O)/C(=C/NC(N)=O)NC(=O)[C@H](CNC(=O)C[C@@H](N)CCCN)NC1=O (stereo not given in full)
inactive: activity, positive = activation [1] -0.551% [at 0.349 µM] | activity change [2] -0.0026% [at 0.217 µM, active compounds read high] | activation [3] 4.86% [at 0.29 µM] | activation [4] -0.973% [at 0.217 µM] | activation [5] -0.0566% [at 0.249 µM] | activation [6] 0.811% [at 0.249 µM] | activity change, negative = cytotoxicity [7] 0.952% [at 0.249 µM] | activity change, negative = cytotoxicity [8] -3.72% [at 0.249 µM] | activity change, negative = cytotoxicity [9] -17.8% [at 0.249 µM] | activation [10] 5.76% [at 0.249 µM] | activity, negative = inhibition [11] 39.2% [at 0.233 µM] | activation [12] -0.558% [at 0.292 µM] | activity, negative = inhibition [13] -3.02% [at 0.232 µM] | activation [14] -0.0449% [at 0.29 µM] | activity change, negative = inhibition [16] 0.0328% [at 0.349 µM] | activity change, negative = inhibition [17] 6.03% [at 0.349 µM] | activation [20] -2.39% [at 0.349 µM] | activation [18] -0.993% [at 0.349 µM] | activity change, negative = inhibition [19] -5.12% [at 0.348 µM]

CCO/C([O-])=N/c1c[n+](N2CCOCC2)no1
inactive: Potency [1] | Potency [2] | Potency [3] | Potency [4] | Potency [5] | Potency [6] | Potency [7] | Potency [9] | Potency [10] | Potency [11] | Potency [12] | Potency [13] | Potency [14] | Potency [15] | Potency [16] | Potency [17] | Potency [20] | Potency [19]

CCCC(C)CO (stereo not given)
inactive: Potency [1] | Potency [2] | Potency [3] | Potency [4] | Potency [5] | Potency [6] | Potency [7] | Potency [8] | Potency [10] | Potency [12] | Potency [13] | Potency [14] | Potency [15] | Potency [16] | Potency [17] | Potency [20] | Potency [18] | Potency [19]

C=CCCC
inactive: Potency [1] | Potency [2] | Potency [3] | Potency [4] | Potency [5] | Potency [6] | Potency [7] | Potency [8] | Potency [9] | Potency [10] | Potency [11] | Potency [12] | Potency [13] | Potency [14] | Potency [15] | Potency [16] | Potency [17] | Potency [18] | Potency [19]
